Measured values as given in the supplement of paper PMC10849652.
Of roughly 7,900 targets only a part is listed; those with a hit were picked by preference. About 0.6% of all pairs of compound and target were hits. A number with no mark means an inactive call.

Columns and labels:
Test in all cases: log2 fold change, soluble protein after heating vs DMSO (PISA); higher = thermal stabilisation; K562 cells, 10 uM, 30 min; active = over 0.2 and 3.5 SD of the protein, either way, in both replicates (recomputed)
[1] = compound: CC1=C(C=C(C=C1)NC(=O)C2=CC(=CC=C2)C(C)(C)C#N)NC3=CC4=C(C=C3)N=CN(C4=O)C
How it was run: (§1)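 Values are thermal stability changes relative to control samples and are taken from duplicates. They are stated as log2 fold changes. Before quantification by TMTpro 16plex LC-MS/MS with equalised channel sums, K562 cells at 2×10^6 cells/mL were treated with 10 μM compound for 30 min, heated in aliquots for 3 min across 48°C-58°C, pooled, extracted in PBS with 0.5% NP-40 at 4°C, and centrifuged at 21,000xg for 90 min to give the soluble supernatant.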

[2] = compound: CC1=C(C=C(C=C1)NC(=O)C2=CC(=CC=C2)N(C)C)NC(=O)C3=CC=C(C=C3)O
How it was run: as §1

[3] = compound: CC1=CC=C(C=C1)SC2=C3C=C(SC3=CN=C2)C(=O)N
How it was run: as §1

[4] = compound: CC1=NC(=CC=C1)C2=C(N=C(N2)C(C)(C)C)C3=CC4=NC=CN=C4C=C3
How it was run: as §1

Nexturastat A = compound: CCCCN(Cc1ccc(C(=O)NO)cc1)C(=O)Nc1ccccc1 [Nexturastat A]
How it was run: as §1

vemurafenib = compound: CCCS(=O)(=O)Nc1ccc(F)c(C(=O)c2c[nH]c3ncc(-c4ccc(Cl)cc4)cc23)c1F [vemurafenib]
How it was run: as §1

[5] = compound: CCCS(=O)(=O)Nc1ccc(F)c(C(=O)c2c[nH]c3ncc(Cl)cc23)c1F
How it was run: as §1

[6] = compound: CCCc1cc(C)[nH]c(=O)c1CNC(=O)c1cc(-c2ccnc(N3CCN(C)CC3)c2)cc2c1cnn2C(C)C
How it was run: as §1

givinostat = compound: CCN(CC)Cc1ccc2cc(COC(=O)Nc3ccc(C(=O)NO)cc3)ccc2c1 [givinostat]
How it was run: as §1

barasertib = compound: CCN(CCCOc1ccc2c(Nc3cc(CC(=O)Nc4cccc(F)c4)[nH]n3)ncnc2c1)CCOP(=O)(O)O [barasertib]
How it was run: as §1

[7] = compound: CC[C@@H]1C(=O)N(C)c2cnc(Nc3ccc(C(=O)NC4CCN(C)CC4)cc3OC)nc2N1C1CCCC1
How it was run: as §1

volasertib = compound: CC[C@@H]1C(=O)N(C)c2cnc(Nc3ccc(C(=O)N[C@H]4CC[C@H](N5CCN(CC6CC6)CC5)CC4)cc3OC)nc2N1C(C)C [volasertib]
How it was run: as §1

[8] = compound: CC[C@H](C)N1C=C(C2=C(C=C(C=C21)C3=CN=C(C=C3)N4CCNCC4)C(=O)NCC5=C(C=C(NC5=O)C)C)C
How it was run: as §1

epoxomicin = compound: CC[C@H](C)[C@@H](C(=O)N[C@@H]([C@@H](C)O)C(=O)N[C@@H](CC(C)C)C(=O)[C@]1(CO1)C)NC(=O)[C@H]([C@@H](C)CC)N(C)C(=O)C [epoxomicin]
How it was run: as §1

[9] = compound: CCn1c(C(=O)N(C2CC2)C2CC2)cc2c3c(ncn3C)c(Nc3cc(C)n(C)n3)nc21
How it was run: as §1

[10] = compound: CCn1cc(-c2ccnc3[nH]c(-c4cccc(CN(C)C)c4)cc23)c(-c2ccc(NC(=O)N(C)C)cc2)n1
How it was run: as §1

[11] = compound: CN(C)CC(=O)Nc1ccc2[nH]c(=O)c3ccccc3c2c1
How it was run: as §1

rosiglitazone = compound: CN(CCOC1=CC=C(C=C1)C[C@H]2C(=O)NC(=O)S2)C3=CC=CC=N3 (racemic) [rosiglitazone]
How it was run: as §1

[12] = compound: CN1C2=C(C3=C1C(=O)N(N=C3)CC4=CC(=CC=C4)N)SC(=C2)S(=O)C
How it was run: as §1

[13] = compound: CN1CCC(CNc2ccc3ncc(-c4cccc(OC(F)(F)F)c4)n3n2)CC1
How it was run: as §1

Sequence of UniProt O94925 (O94925 whole entry, looked up): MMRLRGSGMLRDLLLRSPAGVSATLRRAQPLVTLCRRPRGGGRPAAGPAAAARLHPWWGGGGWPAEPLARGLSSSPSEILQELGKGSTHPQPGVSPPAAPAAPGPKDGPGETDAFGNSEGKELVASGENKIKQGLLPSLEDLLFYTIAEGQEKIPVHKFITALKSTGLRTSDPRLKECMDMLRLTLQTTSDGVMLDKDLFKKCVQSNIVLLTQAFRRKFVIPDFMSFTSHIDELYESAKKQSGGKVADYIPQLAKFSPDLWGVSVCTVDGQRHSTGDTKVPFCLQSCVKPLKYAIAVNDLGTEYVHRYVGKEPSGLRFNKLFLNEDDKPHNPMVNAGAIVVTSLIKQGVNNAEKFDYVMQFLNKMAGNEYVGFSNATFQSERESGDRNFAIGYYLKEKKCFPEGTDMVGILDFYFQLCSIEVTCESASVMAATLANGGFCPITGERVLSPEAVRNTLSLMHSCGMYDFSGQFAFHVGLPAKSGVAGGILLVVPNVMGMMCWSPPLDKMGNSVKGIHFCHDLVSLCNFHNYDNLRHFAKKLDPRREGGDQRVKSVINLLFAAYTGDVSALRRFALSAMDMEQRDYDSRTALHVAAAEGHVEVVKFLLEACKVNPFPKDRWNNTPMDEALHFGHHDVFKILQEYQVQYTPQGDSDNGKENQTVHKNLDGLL
Sequence of UniProt Q12894 (Q12894 whole entry, looked up): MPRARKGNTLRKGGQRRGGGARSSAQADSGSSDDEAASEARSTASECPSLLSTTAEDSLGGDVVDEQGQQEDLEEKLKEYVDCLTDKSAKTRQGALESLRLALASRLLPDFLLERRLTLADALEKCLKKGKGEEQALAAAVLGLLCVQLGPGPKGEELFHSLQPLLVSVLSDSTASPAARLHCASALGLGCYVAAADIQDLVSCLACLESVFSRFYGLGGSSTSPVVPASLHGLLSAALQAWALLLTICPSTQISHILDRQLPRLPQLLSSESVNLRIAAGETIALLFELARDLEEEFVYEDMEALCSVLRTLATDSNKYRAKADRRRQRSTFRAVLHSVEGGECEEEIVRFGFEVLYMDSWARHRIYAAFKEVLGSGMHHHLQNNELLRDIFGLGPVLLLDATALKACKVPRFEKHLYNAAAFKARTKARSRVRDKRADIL
Sequence of UniProt P49448 (P49448 whole entry, looked up): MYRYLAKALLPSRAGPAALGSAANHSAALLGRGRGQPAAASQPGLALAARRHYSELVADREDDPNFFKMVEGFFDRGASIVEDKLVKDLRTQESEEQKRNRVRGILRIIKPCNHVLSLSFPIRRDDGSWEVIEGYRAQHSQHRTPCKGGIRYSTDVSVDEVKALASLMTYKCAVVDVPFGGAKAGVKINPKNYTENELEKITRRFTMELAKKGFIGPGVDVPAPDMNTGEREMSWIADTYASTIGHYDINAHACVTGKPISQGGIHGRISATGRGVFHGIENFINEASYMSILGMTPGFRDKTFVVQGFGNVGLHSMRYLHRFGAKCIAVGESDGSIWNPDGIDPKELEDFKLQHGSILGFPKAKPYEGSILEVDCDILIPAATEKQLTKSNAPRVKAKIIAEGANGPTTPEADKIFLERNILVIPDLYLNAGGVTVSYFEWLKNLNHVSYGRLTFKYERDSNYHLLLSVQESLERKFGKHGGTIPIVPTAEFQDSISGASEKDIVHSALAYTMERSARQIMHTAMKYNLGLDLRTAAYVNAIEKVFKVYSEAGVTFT
Sequence of UniProt Q6P3S6 (Q6P3S6 whole entry, looked up): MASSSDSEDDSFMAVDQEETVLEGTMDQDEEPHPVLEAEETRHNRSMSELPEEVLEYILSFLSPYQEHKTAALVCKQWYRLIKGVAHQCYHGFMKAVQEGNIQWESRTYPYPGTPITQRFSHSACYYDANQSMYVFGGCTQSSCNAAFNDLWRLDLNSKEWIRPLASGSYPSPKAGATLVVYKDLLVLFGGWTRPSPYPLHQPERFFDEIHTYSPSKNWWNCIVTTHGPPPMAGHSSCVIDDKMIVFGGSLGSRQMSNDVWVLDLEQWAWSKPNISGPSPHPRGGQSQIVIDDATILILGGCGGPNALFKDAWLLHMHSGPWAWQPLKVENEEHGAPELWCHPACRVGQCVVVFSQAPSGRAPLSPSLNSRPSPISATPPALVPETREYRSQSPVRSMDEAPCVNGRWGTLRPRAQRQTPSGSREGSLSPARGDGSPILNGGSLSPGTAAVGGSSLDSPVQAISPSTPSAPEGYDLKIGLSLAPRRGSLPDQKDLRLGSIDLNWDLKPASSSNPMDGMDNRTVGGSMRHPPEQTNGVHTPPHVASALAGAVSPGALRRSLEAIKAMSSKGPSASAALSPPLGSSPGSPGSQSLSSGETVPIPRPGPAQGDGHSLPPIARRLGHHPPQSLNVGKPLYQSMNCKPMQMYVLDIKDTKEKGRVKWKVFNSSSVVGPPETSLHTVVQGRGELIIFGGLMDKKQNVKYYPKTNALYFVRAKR
Sequence of UniProt Q9UK99 (Q9UK99 whole entry, looked up): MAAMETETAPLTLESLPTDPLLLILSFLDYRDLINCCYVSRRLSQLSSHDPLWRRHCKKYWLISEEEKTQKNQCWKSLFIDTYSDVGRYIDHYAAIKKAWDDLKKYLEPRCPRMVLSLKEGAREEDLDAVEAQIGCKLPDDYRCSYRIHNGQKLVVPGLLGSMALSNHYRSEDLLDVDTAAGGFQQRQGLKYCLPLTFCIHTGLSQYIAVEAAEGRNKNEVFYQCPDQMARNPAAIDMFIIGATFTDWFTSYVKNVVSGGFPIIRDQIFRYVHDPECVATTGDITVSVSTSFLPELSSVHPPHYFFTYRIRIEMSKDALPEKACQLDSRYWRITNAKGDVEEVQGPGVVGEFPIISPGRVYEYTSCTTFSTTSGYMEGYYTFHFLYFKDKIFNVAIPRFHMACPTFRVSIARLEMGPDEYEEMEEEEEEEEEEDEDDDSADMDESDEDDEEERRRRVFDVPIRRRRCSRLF
Sequence of UniProt Q92917 (Q92917 whole entry, looked up): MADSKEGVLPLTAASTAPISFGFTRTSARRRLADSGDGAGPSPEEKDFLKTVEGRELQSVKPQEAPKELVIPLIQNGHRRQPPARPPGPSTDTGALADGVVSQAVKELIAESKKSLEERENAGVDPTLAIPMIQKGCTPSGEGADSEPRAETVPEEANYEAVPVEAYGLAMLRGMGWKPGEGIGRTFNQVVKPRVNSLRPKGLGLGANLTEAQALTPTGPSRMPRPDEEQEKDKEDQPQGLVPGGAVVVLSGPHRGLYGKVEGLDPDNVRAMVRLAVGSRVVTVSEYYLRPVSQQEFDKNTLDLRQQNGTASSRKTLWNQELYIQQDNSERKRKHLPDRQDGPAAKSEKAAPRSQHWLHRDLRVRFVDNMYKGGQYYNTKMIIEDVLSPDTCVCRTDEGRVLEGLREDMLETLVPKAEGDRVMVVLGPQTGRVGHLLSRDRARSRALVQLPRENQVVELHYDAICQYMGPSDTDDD
Sequence of UniProt P04035 (P04035 whole entry, looked up): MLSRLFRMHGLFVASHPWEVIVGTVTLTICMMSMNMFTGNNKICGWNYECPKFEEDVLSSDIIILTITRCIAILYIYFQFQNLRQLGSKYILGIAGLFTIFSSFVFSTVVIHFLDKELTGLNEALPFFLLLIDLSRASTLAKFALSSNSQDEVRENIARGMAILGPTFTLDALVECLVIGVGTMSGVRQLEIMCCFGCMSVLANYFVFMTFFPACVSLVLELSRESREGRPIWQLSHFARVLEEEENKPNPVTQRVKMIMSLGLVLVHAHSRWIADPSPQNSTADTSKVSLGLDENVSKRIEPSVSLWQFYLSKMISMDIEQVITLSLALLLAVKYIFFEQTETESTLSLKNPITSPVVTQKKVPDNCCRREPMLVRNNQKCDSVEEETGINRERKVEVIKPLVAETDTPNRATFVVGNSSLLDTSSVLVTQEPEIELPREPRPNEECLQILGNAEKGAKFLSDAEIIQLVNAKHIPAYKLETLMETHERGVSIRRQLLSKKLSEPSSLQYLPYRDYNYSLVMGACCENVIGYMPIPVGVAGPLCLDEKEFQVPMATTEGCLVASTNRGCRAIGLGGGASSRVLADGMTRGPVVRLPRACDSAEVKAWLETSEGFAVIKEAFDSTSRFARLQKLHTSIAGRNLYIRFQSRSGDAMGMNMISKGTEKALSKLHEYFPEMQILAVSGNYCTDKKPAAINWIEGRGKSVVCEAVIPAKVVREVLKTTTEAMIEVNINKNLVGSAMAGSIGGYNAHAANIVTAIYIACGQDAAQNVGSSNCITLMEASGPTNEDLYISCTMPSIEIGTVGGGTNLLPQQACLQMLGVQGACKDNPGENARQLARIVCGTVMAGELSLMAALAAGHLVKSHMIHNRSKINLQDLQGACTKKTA
Sequence of UniProt Q86YM7 (Q86YM7 whole entry, looked up): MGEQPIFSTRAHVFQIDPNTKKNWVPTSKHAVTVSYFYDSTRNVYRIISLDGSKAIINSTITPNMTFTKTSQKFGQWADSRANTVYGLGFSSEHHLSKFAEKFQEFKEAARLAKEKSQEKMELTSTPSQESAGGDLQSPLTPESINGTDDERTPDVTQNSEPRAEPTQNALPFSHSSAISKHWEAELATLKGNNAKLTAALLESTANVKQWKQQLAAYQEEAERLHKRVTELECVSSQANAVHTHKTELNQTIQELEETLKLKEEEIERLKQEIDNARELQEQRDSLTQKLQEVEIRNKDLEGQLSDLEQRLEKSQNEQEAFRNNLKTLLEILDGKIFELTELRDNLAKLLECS
Sequence of UniProt Q9Y680 (Q9Y680 whole entry, looked up): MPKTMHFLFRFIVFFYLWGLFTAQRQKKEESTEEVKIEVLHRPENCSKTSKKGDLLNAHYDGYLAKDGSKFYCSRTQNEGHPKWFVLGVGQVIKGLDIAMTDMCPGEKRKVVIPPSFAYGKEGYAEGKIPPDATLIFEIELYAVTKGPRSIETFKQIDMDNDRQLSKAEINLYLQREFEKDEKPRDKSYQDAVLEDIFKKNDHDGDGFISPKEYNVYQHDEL
Sequence of UniProt P60520 (P60520 whole entry, looked up): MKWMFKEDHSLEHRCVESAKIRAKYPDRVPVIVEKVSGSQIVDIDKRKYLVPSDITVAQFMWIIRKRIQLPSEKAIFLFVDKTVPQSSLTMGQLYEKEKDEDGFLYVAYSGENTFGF

Target | log2 fold change [1] | log2 fold change [2] | log2 fold change [3] | log2 fold change [4] | log2 fold change (Nexturastat A) | log2 fold change (vemurafenib) | log2 fold change [5] | log2 fold change [6] | log2 fold change (givinostat) | log2 fold change (barasertib) | log2 fold change [7] | log2 fold change (volasertib) | log2 fold change [8] | log2 fold change (epoxomicin) | log2 fold change [9] | log2 fold change [10] | log2 fold change [11] | log2 fold change (rosiglitazone) | log2 fold change [12] | log2 fold change [13]
HOMER1 (UniProt Q86YM7) | -0.049 | -0.059 | -0.009 | 0.125 | -0.138 | -0.021 | 0.071 | 0.085 | 0.007 | 0.036 | -0.018 | 0.024 | -0.099 | 0.006 | 0.017 | -0.025 | 0.018 | -0.011 | -0.018 | 0.033
GABARAPL2 (UniProt P60520) | -0.01 | 0.023 | 0.067 | 0.188 | -0.122 | 0.026 | 0.051 | -0.03 | 0.03 | 0.007 | -0.29 (active) | -0.182 | 0.041 | 0.027 | 0.007 | -0.049 | -0.017 | 0.099 | -0.07 | -0.099
IFRD2 isoform 2 (UniProt Q12894) | 0.093 | 0.035 | -0.129 | -0.13 | 0.055 | -0.043 | 0.062 | -0.225 | -0.2 | -0.142 | 0.084 | 0.045 | -0.261 | -0.02 | 0 | 0.029 | -0.319 | 0.225 | -0.023 | 0.196
HMGCR isoform 3 (UniProt P04035) | 0.131 | -0.046 | 0.061 | -0.115 | 0.074 | -0.002 | -0.04 | -0.043 | 0.034 | 0.027 | -0.007 | -0.019 | -0.07 | 0.356 (active) | -0.04 | 0.015 | -0.023 | -0.006 | -0.009 | 0.272
HIST2H2BF isoform 2 (UniProt Q5QNW6) | -0.094 | -0.034 | -0.202 | -0.009 | 0.78 (active) | -0.284 | 0.529 | 0.1 | 0.331 | -0.157 | -0.043 | 0.153 | -0.079 | -0.243 | 0.017 | 0.231 | -0.22 | -0.055 | 0.398 | 0.084
FHOD1 (UniProt Q9Y613) | -0.288 | 0.073 | -0.063 | -0.09 | 0.365 | -0.002 | -0.134 | 0.132 | 0.024 | 0.044 | 0.127 | -0.055 | 0.075 | -0.171 | -0.148 | 0.093 | -0.048 | 0.039 | 0.372 | -0.022
GSTM4 (UniProt Q03013) | 0.106 | 0.128 | -0.041 | 0.015 | -0.117 | 0.126 | -0.058 | -0.105 | 0.001 | -0.164 | 0.202 | 0.095 | 0.039 | -0.009 | 0.036 | -0.063 | 0.025 | -0.24 | -0.054 | -0.182
GPKOW (UniProt Q92917) | 0.053 | -0.033 | 0.062 | 0.055 | -0.106 | 0.009 | 0.07 | -0.058 | 0.084 | 0.027 | -0.056 | -0.217 | 0.101 | -0.021 | -0.063 | -0.049 | 0.039 | 0.045 | 0.022 | -0.248
HEATR5B (UniProt Q9P2D3) | 0.013 | 0.005 | 0.03 | 0.022 | 0.219 (active) | 0.019 | -0.014 | -0.024 | 0.07 | 0 | -0.053 | -0.19 | 0.083 | -0.058 | -0.041 | 0.018 | -0.009 | 0.003 | -0.017 | -0.015
FERMT3 (UniProt Q86UX7) | 0.019 | -0.024 | 0.037 | 0.054 | -0.013 | 0.036 | 0.083 | 0.03 | 0.048 | 0.019 | -0.07 | -0.262 (active) | 0.053 | 0.019 | -0.018 | -0.04 | 0.045 | 0.059 | -0.021 | -0.149
FBXO3 (UniProt Q9UK99) | -0.042 | -0.08 | 0 | -0.018 | -0.043 | -0.089 | -0.025 | -0.057 | 0.049 | -0.043 | 0.041 | 0.042 | 0.052 | 0.007 | 0.001 | -0.074 | -0.03 | 0.045 | 0.023 | -0.038
GLUD2 (UniProt P49448) | 0.104 | 0.006 | -0.062 | -0.015 | -0.045 | 0.017 | 0.006 | 0.238 | -0.107 | 0.015 | 0.13 | 0.252 | 0.068 | -0.07 | 0.034 | -0.219 | 0.021 | 0.002 | -0.022 | 0.071
FBXO42 (UniProt Q6P3S6) | -0.033 | 0.164 | -0.038 | 0.04 | -0.072 | -0.086 | 0.083 | -0.025 | 0.09 | 0.015 | 0.093 | 0.011 | 0.028 | 0.056 | -0.031 | 0.002 | -0.019 | 0.027 | 0.032 | 0.021
FKBP7 (UniProt Q9Y680) | -0.052 | 0.001 | -0.034 | -0.074 | 0.002 | -0.031 | -0.097 | -0.025 | 0.002 | 0.044 | 0.035 | 0.021 | 0.015 | -0.04 | 0.003 | 0.026 | -0.042 | -0.054 | -0.001 | 0.191
GLS (UniProt O94925) | -0.013 | -0.072 | -0.024 | 0.034 | -0.065 | 0.096 | 0.132 | 0.062 | 0.041 | 0.054 | -0.271 | -0.366 (active) | 0.142 | 0.151 | -0.026 | -0.051 | 0.103 | 0.085 | -0.085 | -0.241
GNAS (UniProt Q5JWF2) | 0.105 | -0.043 | -0.014 | -0.027 | -0.01 | 0.034 | -0.027 | 0.067 | -0.036 | -0.011 | 0.125 | 0.164 | 0.032 | 0.011 | 0.016 | 0 | -0.02 | 0.006 | -0.03 | 0.057
